# In the library only some 2.6% were active in any assay of this set; here they are far more common.
# pPAFAH FP inh – pPAFAH (human) enzyme inhibition; inhibition, % at 3.39 µM; recombinant pPAFAH, FP-rhodamine probe fluorescence polarization; hit rate 1.5% among 330,000;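 active = inhibition above the mean inhibition across the screen plus 3 SD, cut at about 25% in these data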;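 also: inhibitors block binding of the rhodamine activity-based probe so polarization drops; 0% = enzyme with DMSO and 100% = wells lacking pPAFAH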
# PAFAH1B2 inh – PAFAH1B2 (human) inhibition; P68402; recombinant PAFAH1B2, FP-rhodamine activity probe, fluorescence polarization; inhibition, % at 3.39 µM; hit rate 1.2% among 340,000; AID 492953;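 active = inhibition above the mean of all tested compounds plus 3 SD, cut at about 24% in these data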;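 also: 0% = enzyme with DMSO and 100% = wells lacking PAFAH1B2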
# Target sequence (P68402 whole entry, looked up): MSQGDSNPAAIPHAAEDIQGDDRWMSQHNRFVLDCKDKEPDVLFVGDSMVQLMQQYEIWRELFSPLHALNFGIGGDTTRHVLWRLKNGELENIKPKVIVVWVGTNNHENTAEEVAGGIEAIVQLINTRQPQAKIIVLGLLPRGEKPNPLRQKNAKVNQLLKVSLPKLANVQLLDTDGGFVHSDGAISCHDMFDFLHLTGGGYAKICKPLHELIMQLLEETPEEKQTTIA
# PAFAH2 FP inh – PAFAH2 (human) inhibition | Q99487 | recombinant PAFAH2, FP-rhodamine activity probe, fluorescence polarization | inhibition, % at 3.39 µM | hit rate 0.99% among 340,000 | AID 492956;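 active = inhibition above the mean over all tested compounds plus 3 SD, cut at about 30% in these data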;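 also: inhibitors block probe labeling of enzyme so polarization drops; 0% = enzyme with DMSO and 100% = wells lacking PAFAH2 protein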
# PKA-R2B act – PKA-R2B complex activation; PKA-R2B holoenzyme dissociation, Cy5-IP20 fluorescence polarization; R2B truncated from residue 108, S112A mutant; 0% DMSO only, 100% 113 µM cGMP; activation, % at 11.4 µM; P22694+P31323; hit rate 0.079% among 340,000;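 active = activation above a cutoff set at the mean over all compounds plus 3 SD, cut at about 18% in these data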;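 also: higher means more holoenzyme dissociation and a rise in polarization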
# Target sequence (P31323 whole entry, looked up, other chains not shown, the tested form may be a part): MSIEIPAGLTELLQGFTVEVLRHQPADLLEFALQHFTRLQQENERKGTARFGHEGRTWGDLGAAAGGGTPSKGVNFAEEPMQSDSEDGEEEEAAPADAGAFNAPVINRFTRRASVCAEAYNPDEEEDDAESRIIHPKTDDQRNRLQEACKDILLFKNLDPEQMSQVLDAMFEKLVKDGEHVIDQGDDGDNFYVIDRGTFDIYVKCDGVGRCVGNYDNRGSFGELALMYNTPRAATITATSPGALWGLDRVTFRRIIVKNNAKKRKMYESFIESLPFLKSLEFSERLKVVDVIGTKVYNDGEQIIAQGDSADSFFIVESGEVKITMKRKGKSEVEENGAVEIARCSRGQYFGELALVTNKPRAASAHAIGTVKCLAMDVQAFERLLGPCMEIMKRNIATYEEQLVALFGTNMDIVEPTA
# PKA-R1A act – PKA-R1A complex activation. activation, % at 11.4 µM. AID 504707. P00514+P68181. PKA-R1A dissociation, Cy5-IP20 fluorescence polarization; scaled: DMSO 0%, 113 µM cGMP 100%. hit rate 0.083% among 340,000;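 active = percent activation above the mean of all tested compounds plus 3 SD, cut at about 19% in these data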;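 also: higher means more PKAc released from R1A so a rise in polarization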
# PAFAH1B3 FP inh – blocks human PAF acetylhydrolase 1B catalytic subunit 3; hit rate 0.28% among 340,000; recombinant PAFAH1B3, FP-rhodamine probe, fluorescence polarization; inhibition, % at 3.39 µM; Q15102;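 active = inhibition above the screen-wide average of all tested compounds plus 3 SD, cut at about 25% in these data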;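 also: 0% = enzyme with DMSO only and 100% = wells lacking PAFAH1B3 protein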
# The depositor's hits bear a star; x = no result given.
SMILES,pPAFAH FP inh,PAFAH1B2 inh,PAFAH2 FP inh,PKA-R2B act,PKA-R1A act,PAFAH1B3 FP inh
CS(=O)(=O)Nc1ccccc1C(=O)Nc1cc(Cl)cc(Cl)c1,27.8*,16.1,8.6,0.6,7.1,8.2
O=C(O)CC1Sc2ccccc2NC1=O (stereo not drawn),0.6,1.6,9.4,0.3,5.8,6.4
Oc1ccc(/C=N/Nc2ncnc3c2ncn3Cc2ccccc2)cc1O,30.4*,2.8,15.4,1.7,6.4,-0.6
O=C(c1ccccc1)c1nccn1-c1ccc(Cl)nn1,-4.9,3.0,0.1,-4.0,-3.6,4.3
COC(=O)C(N)CCCCN (stereo not drawn),1.9,4.4,3.9,-6.9,-1.5,7.4
O=C(COC(=O)c1cc(S(=O)(=O)N2CCCC2)ccc1O)Nc1ccc(S(=O)(=O)N2CCOCC2)cc1,-3.0,2.1,7.2,-6.8,-6.2,1.2
O=C(COC(=O)CCC1CCCC1)Nc1ccccc1OC(F)F,29.3*,3.2,4.8,11.4,-7.8,1.6
O=C(C=Cc1ccco1)c1cc(Cl)ccc1O,x,3.1,6.5,-12.0,-7.6,5.0
Cc1ccc(CSc2nc(N)cc(=O)[nH]2)cc1,1.6,24.5*,-9.7,-14.7,-5.8,-8.5
CN(CC(=O)Nc1cc(Cl)ccc1-n1cncn1)Cc1ccccc1N1CCOCC1,x,x,x,-5.7,-2.7,x
CCOc1cc(CNC(C)(C)CO)cc(Br)c1OCc1ccc(Cl)cc1Cl,34.0*,2.7,7.4,-3.9,-4.9,1.3
COc1cccc([C@@H]2CC=C(C(=O)O)[C@H](c3ccc(C)cc3)N2S(=O)(=O)c2ccc(C)cc2)c1,2.9,27.1*,-8.8,-1.5,10.2,3.8
CCOC(=O)N1CCN(C(=O)CCc2cc(OC)c(OC)c(OC)c2)CC1,x,0.2,5.0,0.6,4.1,0.0
COc1ccnc(N2CCN(c3ccc(Cl)cc3)CC2)c1C#N,-4.3,24.2*,7.4,0.8,1.1,4.7
C[C@@H]1CN([C@@H](C)CO)C(=O)CCCn2nncc2CO[C@H]1CN(C)S(=O)(=O)c1ccc(-n2cccn2)cc1,x,x,x,4.1,-3.9,x
Cc1ccc(S(=O)(=O)N2[C@@H](c3ccccc3F)C(C(=O)O)=CC[C@H]2c2cccs2)cc1,2.1,21.0,4.7,-5.2,-3.8,10.2
CC(=O)Nc1ccc(C(=O)OCC(=O)c2ccc(C)c([N+](=O)[O-])c2)cc1,-7.8,-1.9,33.1*,-4.5,-2.0,4.4
O=C(c1cn(-c2ccccc2)nc1-c1cccnc1)N1CCN(S(=O)(=O)c2ccc(Cl)cc2)CC1,x,29.2*,-3.8,-1.1,3.4,4.1
CCC(NS(=O)(=O)c1ccc2c(c1)Cc1cc(S(=O)(=O)NC(CC)C(=O)O)ccc1-2)C(=O)O (stereo not drawn),5.4,-2.3,0.6,-3.6,-7.6,13.4
Cc1cccc(N2CCN(C(=S)c3ccc4c(c3)OCO4)CC2)c1,x,6.0,1.8,4.8,-8.0,8.0
Cc1ccc(S(=O)(=O)N2[C@@H](c3ccc(Br)cc3)C(C(=O)O)=CC[C@H]2c2ccc3c(c2)OCO3)cc1,6.8,72.1*,-1.9,-8.4,4.3,6.7
Cc1nnc2ccc(-c3ccc(NC(=O)Cc4cccs4)cc3)nn12,27.4*,0.8,-3.1,-18.2,-1.7,2.6
O=C1/C(=C\c2ccco2)SC(=S)N1C1CCCCC1,32.6*,x,x,x,x,x
CCCOc1cc(NCc2ccccc2)c2ncn(C(C)C)c2c1,24.9*,4.0,8.5,-10.2,-11.8,-5.9
COC(=O)/C=C1\SC(N2CCOCC2)=C(c2ccc(OC)cc2)C1=O,-2.3,8.8,-2.2,5.7,2.4,-0.1
SMILES,pPAFAH FP inh,PAFAH1B2 inh,PAFAH2 FP inh,PKA-R2B act,PKA-R1A act,PAFAH1B3 FP inh
O=C(O)c1ccccc1NC(c1ccccc1)c1ccc(Cl)cc1 (stereo not drawn),15.7,41.2*,2.7,6.8,-13.0,12.2
O=C(NC(Cc1ccccc1)C(=O)O)OCC1c2ccccc2-c2ccccc21 (stereo not drawn),6.7,27.0*,3.0,-12.6,1.3,10.0
N#Cc1ccc(S(=O)(=O)N2CCN(CC(=O)NCC3(N4CCOCC4)CCCCC3)CC2)cc1,0.5,12.7,-15.3,1.2,-1.2,3.9
NC(=O)COC(=O)c1cccc(S(=O)(=O)N2CCCc3ccccc32)c1,-12.6,12.5,21.2,-15.9,0.2,14.2
CCC(C)NC(=O)[C@@H]1CCCN1C(=O)C1CCN(S(=O)(=O)c2ccc(C)cc2)CC1 (stereo partly drawn),-1.9,11.2,4.5,0.1,0.6,4.0
COC(=O)c1c(NC(=O)COC(=O)CNC(=O)c2cccc(OC(F)F)c2)sc(C)c1C,x,x,x,-1.4,0.5,x
N/C(=N\OC(=O)CCc1ccccc1)c1cccc(Br)c1,4.2,66.5*,6.0,-10.4,-21.1,7.6
CC(NC(=O)CN1C(=O)NC(Cc2ccccc2)(Cc2ccccc2)C1=O)C12CC3CC(CC(C3)C1)C2 (stereo not drawn),7.5,72.5*,10.1,0.0,-5.3,-2.7
CCN1CCC(O)(C(C(=O)O)c2ccccc2)CC1 (stereo not drawn),x,-2.6,-5.6,-5.5,-0.7,1.7
CCOC(=O)c1c(C)oc2c1cc(NS(=O)(=O)c1ccc(C(=O)O)cc1)c1ccccc12,29.4*,4.1,9.6,14.5,-10.3,7.5
Cc1c(NC(=O)C(C)OC(=O)COc2ccc(C#N)cc2)c(=O)n(-c2ccccc2)n1C (stereo not drawn),6.1,-1.9,-0.3,-5.7,9.4,13.9
OCCC1CN(Cc2c(F)cccc2Cl)CCN1C1CCCC1 (stereo not drawn),-0.3,1.6,7.1,1.9,4.1,3.6
CC1(C)Cc2c(C#N)c(N3CCN(C(=O)c4ccccc4Cl)CC3)nc(-c3ccco3)c2CS1,34.4*,3.9,9.6,-0.3,-1.9,5.2
COc1ccc(OC)c(/C=N/NC(=O)c2cc3c(OC)cccc3[nH]2)c1,25.2*,13.3,3.7,-7.3,-15.9,12.1
CC1(NCc2ccc(Cl)cc2)COP(=O)(NCc2ccccc2)OC1 (stereo not drawn),x,13.5,-1.4,-9.9,0.2,9.8
COc1ccccc1Nc1ccc(NS(=O)(=O)c2ccc(C(C)=O)cc2)cc1,33.7*,0.8,5.7,-5.2,-2.5,-5.8
c1ccc(Cn2ncc3c(Nc4ccccc4)ncnc32)cc1,3.3,0.5,6.0,1.1,-0.5,-0.1
Cc1ccc2c(c1)N(C(=O)CCC(=O)N1CCC(C(N)=O)CC1)CC(C)O2 (stereo not drawn),5.1,4.1,4.3,2.4,-14.1,3.0
CC(Nc1ccc(Cl)cc1)c1cc(Cl)ccc1O (stereo not drawn),1.6,43.4*,-3.4,-9.7,3.1,9.0
